# In the supplement of paper PMC10338343:
# ± gives the standard deviation.
# Test system: MILI (PIWIL2) piRISC loaded with L1MC piRNA (26 nt)
# Test: pre-steady-state target cleavage rate (min^-1); guide: L1MC piRNA 5'p-UAACUAAAUACUAUGCAAGCUGUAGG; MIWI and MILI are mouse PIWI proteins and EfPiwi is from a freshwater sponge; tags in brackets are library labels; higher = faster piRNA-guided slicing of the target
# Outline: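 Using HEPES–potassium acetate buffer at 33 °C, 1 nM active affinity-purified piRISC with a single synthetic guide was mixed with 0.1 nM transcribed, DNA-blocked target RNA library for 0–8 or 0–960 min, with or without 500 nM GTSF1 partner protein. Uncleaved targets were sequenced and normalised to depth and to weakly complementary targets, and three trials were pooled with k3 capped at 0.0001 min^-1. A burst-and-steady-state fit gave the pre-steady-state cleavage rate.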
# [1] = auxiliary factor: 500 nM mouse GTSF1
# [2] = auxiliary factor: none (no GTSF1)
Sequence,pre-steady-state target cleavage rate [1],pre-steady-state target cleavage rate [2]
UCCUGGAUGAGGAUGCAUAGUAUUUAGUAA,0.116 ± 0.029,0.00444 ± 0.002
UCCUGGAUGUCCUUGCAUUGUUUUUAGUUA,0.00791 ± 0.0055,0.00421 ± 0.0023
UCCUGGAUGUGCUUGCAUACAAUUUAGUUA,0.00405 ± 0.0039,0.0028 ± 0.0024
UCCUGGAUGUCCUUGCAUAGUGAUUUAGUUA,0.0104 ± 0.0052,0.00503 ± 0.0028
UCCUGGAUGUCGAUAGCAUAGUAUUUAGUUA,0.0459 ± 0.014,0.00341 ± 0.0026
UCCUGGUACAGCUUGCAUAGAUUUUAGUUA,0.0355 ± 0.0097,0.00346 ± 0.0029
UCCUGGAACAGCUUGCACAGUAUUUAGUUA,0.169 ± 0.014,0.0128 ± 0.003
UCCUGGAUGUCGAUGCAUAGUAUUUAGGUUA,0.0911 ± 0.016,0.00466 ± 0.0031
UCCUGGUACAGCUUGCAUUGUUUUUAGUUA,0.0201 ± 0.0095,0.00647 ± 0.0034
UCCUGGAUGUCCUUGCUUUGUAUUUAGUUA,0.00984 ± 0.0041,0.00458 ± 0.0025
UCCUGCUACAGCAAGCAUAGUAUUUAGUAA,0.281 ± 0.026,0.00383 ± 0.0032
UCCUGCUACAGCUUGCAUUGUUUUUAGUUA,0.0212 ± 0.007,0.00289 ± 0.0028
UCCUGGAUGUGCUUAGCAUAGUAUUUAGUUA,0.124 ± 0.015,0.00625 ± 0.0028
UCCUGGAUGUCCUUGCAUAGUCAUUUAGUUA,0.00722 ± 0.0051,0.00338 ± 0.003
UCCUGGAUGAGCUUGCUAGUAUUUAGUUA,0.00709 ± 0.0035,0.00421 ± 0.0027
UCCUGGAUGUCGUUGCAUAGUAAAUAGUUA,0.0599 ± 0.019,0.00437 ± 0.0023
UCCUGGUAGAGCUUGCUUAGUAUUUAGUUA,0.226 ± 0.012,0.00793 ± 0.0029
UCCUGGAUGUCCUAGCAUAGUUUUUAGUUA,0.0106 ± 0.0049,0.00512 ± 0.0022
UCCUGGAACUGCUUGCAUAGUUUUUAGUUA,0.0358 ± 0.0071,0.00455 ± 0.0018
UCCUGCUACAGCUUGCAGAGUAUUUAGUUA,0.27 ± 0.028,0.00514 ± 0.002

Sequence,pre-steady-state target cleavage rate [1],pre-steady-state target cleavage rate [2]
UCCUGCUAGAGCAUGCAUAGUAUUUAGUUA,0.226 ± 0.018,0.00708 ± 0.0024
UCCUGGAUGAGCUACCAUAGUAUUUAGUUA,0.101 ± 0.018,0.00301 ± 0.0025
UCCUGCUACAGCUUGCAUAGUUAUUUAGUUA,0.0195 ± 0.0087,0.00428 ± 0.0024
UCCUCCUACAGCUUGCAUAGAUAUUUAGUUA,0.0178 ± 0.0058,0.00345 ± 0.0022
UCCUGGAUGUCGAAGCAUGGUAUUUAGUUA,0.0111 ± 0.0048,0.00436 ± 0.0021
UCCUGGAUGUCCUUGCAUAGUAAUUAGUUA,0.111 ± 0.019,0.00618 ± 0.0018
UCCUGGAUGUCGAUGCAUAGUAUUUAGUUU [g2:g17:cont:t1U],0.09 ± 0.011,0.00618 ± 0.0021
UCCUGGAUGUGCAUGCUUAGUAUUUAGUUA,0.0349 ± 0.011,0.0103 ± 0.0032
UCCUGGUACAGCUAGCAAAGUAUUUAGUUA,0.102 ± 0.013,0.0127 ± 0.0033
UCCUGGUACAGCUUGGUAAGUAUUUAGUUA,0.113 ± 0.018,0.00809 ± 0.0033
UCCUGGAUGAGCUUGCAAGUAUUUAGUUA,0.0177 ± 0.0056,0.00379 ± 0.0026
UCCUCCUACAGCUUGGAUUGUAUUUAGUUA,0.165 ± 0.015,0.00457 ± 0.002
UCCUGGAUCAGCUUGCUUAGUAUAUAGUUA,0.234 ± 0.014,0.00803 ± 0.0031
UCCUGGAUGAGCUUGAUAGUAUUUAGUUA,0.017 ± 0.0068,0.00442 ± 0.0028
UCCUGGAUGUCGAUGCCUAGUAUUUAGUUA,0.0127 ± 0.0028,0.00351 ± 0.0023
UCCUGGAUGUCCUUGCAUUGUAAUUAGUUA,0.014 ± 0.0069,0.00354 ± 0.0025
UCCUGGUACAGCUUUCAUAGUAUUUAGUUA,0.22 ± 0.042,0.0103 ± 0.0032
UCCUGGAUGUCCUUGCAAAGUAUUAAGUUA,0.0398 ± 0.0098,0.00691 ± 0.0023
UCCUGGAUCAGCUUGCAUAGAUAUUUAGUUA,0.0135 ± 0.004,0.00307 ± 0.0026
UCCUGGAUGUGCUUGCAUAGUAUUUAGUAA,0.246 ± 0.031,0.00665 ± 0.0025

Sequence,pre-steady-state target cleavage rate [1],pre-steady-state target cleavage rate [2]
UCCUGGAUGUCAUUGCAUAGUAUUUAGUUA,0.0928 ± 0.015,0.0087 ± 0.0027
UCCUGGAUGUCGAUGGAUAGUAUUUAGUUA,0.0431 ± 0.0076,0.00383 ± 0.0027
UCCUGGAUGAGCUUGCAUAGAUAUUUAGUUA,0.00786 ± 0.0038,0.00424 ± 0.0022
UCCUGGUACAGCUUGCUAAGUAUUUAGUUA,0.123 ± 0.015,0.00432 ± 0.0026
UCCUGGAUGACCUUGCUUAGUAUUUAGUUA,0.114 ± 0.019,0.00599 ± 0.0028
UCCUGGAUGUCGUUGCAUAAUAUUUAGUUA,0.0662 ± 0.017,0.00621 ± 0.0023
UCCUGGAUGUCGAUGCAUAGUAGUUUAGUUA,0.0201 ± 0.005,0.00577 ± 0.0027
UCCUGGAACAGCUUGCAUAGUUAUUUAGUUA,0.0126 ± 0.0059,0.00339 ± 0.0029
UCCUGGAUGAGCAUGCAUAGUAUUUAGAUA,0.166 ± 0.024,0.00498 ± 0.0025
UCCUGGAUGUCCUUGCAUAGUAAUUUAGUUA,0.0401 ± 0.013,0.00555 ± 0.0026
UCCUGGUACAGCUUGAUAGUAUUUAGUUA,0.0803 ± 0.011,0.00786 ± 0.0031
UCCUGGAACAGCUUGCAUUGUUUUUAGUUA,0.0144 ± 0.0059,0.00334 ± 0.0023
UCCUGGAACAGCUACCAUAGUAUUUAGUAA,0.23 ± 0.028,0.00298 ± 0.0029
UCCUGGAUGUGGUUGGAUAGUAUUUAGUUA,0.109 ± 0.019,0.00858 ± 0.0028
UCCUGGAUGUCCUUGCAUGGUAUUUAGUUA,0.0346 ± 0.011,0.00814 ± 0.0026
UCCUGGAUGAGCUUGCAGAGUAUUUAGUUA,0.0869 ± 0.0095,0.00792 ± 0.0024
UCCUGGAUGUGCUUGGAUAGUAUUAAGUUA,0.0647 ± 0.018,0.00591 ± 0.0023
UCCUGGAUCAGCAUGGAUAGUAUUUAGUUA,0.19 ± 0.0097,0.0106 ± 0.0024
UCCUCCUACAGCUUGCAUAGUAAUUAGUUA,0.275 ± 0.022,0.00666 ± 0.0023
UCCUGGAUGUCGUUGCACAGUAUUUAGUUA,0.0899 ± 0.011,0.00642 ± 0.0028
